# From PubChem BioAssay
# KCNQ2 block – inhibitors of rat KCNQ2 potassium channel | O88943 | B-score at 10 µM | 1.1% of 310,000 active | CHO-K1 KCNQ2, FluxOR thallium flux, 20 min; active compounds read low | AID 2156;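 active means fluorescence ratio B-score at most minus 3 library SDs, with starting brightness B-score within 2 library SDs, cut at about -5.5 in these data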
# Target sequence (O88943 whole entry, looked up): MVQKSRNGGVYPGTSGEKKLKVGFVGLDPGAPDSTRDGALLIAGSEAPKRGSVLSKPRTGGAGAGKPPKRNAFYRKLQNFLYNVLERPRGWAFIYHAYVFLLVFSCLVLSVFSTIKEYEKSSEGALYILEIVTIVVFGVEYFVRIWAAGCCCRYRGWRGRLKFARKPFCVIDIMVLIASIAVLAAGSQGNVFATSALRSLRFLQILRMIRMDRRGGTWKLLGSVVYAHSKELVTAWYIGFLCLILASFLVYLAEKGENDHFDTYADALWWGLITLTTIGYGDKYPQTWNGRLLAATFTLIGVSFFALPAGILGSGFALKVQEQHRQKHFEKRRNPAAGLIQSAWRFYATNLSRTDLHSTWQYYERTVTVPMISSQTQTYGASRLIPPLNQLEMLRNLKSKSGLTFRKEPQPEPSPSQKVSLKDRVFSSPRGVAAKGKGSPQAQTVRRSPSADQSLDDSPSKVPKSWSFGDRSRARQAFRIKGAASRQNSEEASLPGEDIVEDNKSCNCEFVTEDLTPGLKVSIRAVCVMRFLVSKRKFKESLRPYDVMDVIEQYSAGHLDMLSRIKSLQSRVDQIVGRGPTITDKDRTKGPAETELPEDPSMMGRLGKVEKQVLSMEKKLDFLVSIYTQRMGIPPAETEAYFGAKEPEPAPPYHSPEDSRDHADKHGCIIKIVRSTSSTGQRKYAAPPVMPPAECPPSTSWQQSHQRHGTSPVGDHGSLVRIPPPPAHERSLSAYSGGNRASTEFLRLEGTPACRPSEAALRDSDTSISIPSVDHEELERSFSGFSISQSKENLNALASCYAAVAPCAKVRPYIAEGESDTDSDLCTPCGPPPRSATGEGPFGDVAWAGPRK
# KCNQ2 enhance – potentiators of rat KCNQ2 potassium channel | O88943 | 0.54% of 310,000 active | B-score at 10 µM | CHO-K1 KCNQ2, FluxOR thallium flux fluorescence; active compounds read high;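 active means fluorescence ratio B-score at least 3 SD of library B-scores, with initial fluorescence B-score within 3 of them, cut at about 5.3 in these data; same plate scores as AID 2156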;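 further: B-score of peak minus minimum over baseline fluorescence ratio after K+ and Tl+ stimulus; positive B-score means potentiation of KCNQ2 with more thallium influx and brighter signal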
# Hits are given with their value; - = inactive; . = no result shown. This is a sample that favours compounds with a hit; in the whole collection about 1.6% have one here.
SMILES,KCNQ2 block,KCNQ2 enhance
COc1ccccc1S(=O)(=O)Cc1ccc(C(=O)N2CCN(c3ccccc3)CC2)o1,-,.
CCCCN(C)CC(O)Cn1cc(/C=C/C(=O)c2cccs2)c2ccccc21 (stereo not drawn),-,.
O=C(NNc1ccc([N+](=O)[O-])cc1)C1CC1c1ccccc1 (stereo not drawn),-,6.33
CCN1CCc2c(C#N)c(N3CCCCC3)nc(N3CCOCC3)c2C1,-,.
CCN1CCCC1CNC(=O)c1ccc2c(c1)NC(=O)/C(=C\c1ccc(C)cc1)S2 (stereo not drawn),-7.6,-
CCC(=O)Nc1ccc(NC(=O)CSc2nnnn2Cc2ccccc2)cc1C,-,.
COc1ccc(NC(=O)CC2CCCC2)cc1OC,-,.
CC(C)c1ccc(C2CC(=O)c3cnc(NC(=O)c4ccco4)nc3C2)cc1 (stereo not drawn),-,-
CC(C)(C)OC(=O)N1CCC[C@H]1c1nnc(SCc2c(Cl)cccc2Cl)o1,-,.
NC(=O)CC(NC(=O)Cc1ccc(Cl)cc1)c1ccc(N2CCC(Cc3ccccc3)CC2)c([N+](=O)[O-])c1 (stereo not drawn),-,.
CCCc1cc(C(=O)Nc2cc(OC)c(Cl)cc2OC)no1,-,-
CC(=O)Nc1ccc(S(=O)(=O)N2CCC(N3CCCCCC3)CC2)cc1,-,.
O=C1CSC(c2cccc(F)c2)N1c1ccccc1 (stereo not drawn),-,-
O=C1CC(c2cccc(Cl)c2)CC(O)=C1C=NC1CCCC1 (stereo not drawn),-6.8,-
O=C(Cn1cnc([N+](=O)[O-])n1)NC1CC1,-,-
CCn1nc(C(=O)OC(C(=O)c2c[nH]c3ccccc23)c2ccccc2)c2ccccc2c1=O (stereo not drawn),-8.04,-
O=C(Oc1ccccc1)n1c(=S)oc2ccccc21,-,-
CCc1nnc(NS(=O)(=O)c2ccc(N=Cc3c(C)[nH]n(-c4ccc(Cl)cc4)c3=O)cc2)s1,-,-
Cc1cc(N/N=C/c2cccc([N+](=O)[O-])c2)nc(-n2nc(C)cc2C)n1,-,-
CCOc1ccc(CCNC(=O)COC(=O)c2c(C)nn(-c3ccccc3)c2C)cc1OCC,-,.
CCN(Cc1ccccc1)C(=O)C1CCN(CC2CC=CCC2)CC1 (stereo not drawn),-,.
CCOC(=O)C1=C(c2ccccc2)NC(N)=NC1c1ccc(OCc2ccc(Cl)cc2)c(OC)c1 (stereo not drawn),-6.2,-
COc1ccc(Cl)cc1NC(=O)CN(C1CCCCC1)S(C)(=O)=O,-5.9,-
S=C1Cc2ccccc2N1,-,-
Cc1ccc(Cl)cc1NC(=O)C1C2CCC(O2)C1C(=O)O (stereo not drawn),-,.
SMILES,KCNQ2 block,KCNQ2 enhance
CC(NC(=O)N(Cc1ccccc1)Cc1ccc2c(c1)OCO2)(C(F)(F)F)C(F)(F)F,-,.
O=C(O)CCCCCNC(=O)Cn1nnc2ccccc2c1=O,-,-
Cc1ccc(S(=O)(=O)NC2c3cccc4cccc(c34)C2Sc2nc(C)cc(C)n2)cc1 (stereo not drawn),-6.4,-
Cc1ccc(C(=O)N2Cc3ccccc3CC2C(=O)O)cc1 (stereo not drawn),-,-
CCOc1cc(N2CCOCC2)c(OCC)cc1NC(=O)CN1C(=O)NC(Cc2ccccc2)C1=O (stereo not drawn),-,.
Cc1ccc(CN2CCC(C(=O)Nc3cccc(-c4cccc(F)c4)c3)CC2)o1,-,.
CCCCC1CCC(C(=O)N(C)CC(=O)Nc2cccc(F)c2)CC1 (stereo not drawn),-,.
CSCCC(NS(=O)(=O)c1ccccc1F)C(=O)OCc1ccccc1Cl (stereo not drawn),-6.23,-
COc1ccc(/C=N/OCc2ccc(Br)cc2)c(OC)c1,-,.
O=C(CSCc1ccccc1)NCCc1ccc(F)cc1,-,-
O=C(NC1CCCCC1)C(c1ccc(Cl)cc1)N(C(=O)c1ccccn1)c1cccnc1 (stereo not drawn),-,.
CC1CCN(c2oc(-c3ccccc3Cl)nc2C#N)CC1,-,.
CCOc1ccc(N(C)S(=O)(=O)c2ccc(C)c(C(=O)OCC(=O)c3c[nH]c4ccccc34)c2)cc1,-,-
Cc1cccc(-c2noc(CN(C(=O)/C=C/c3ccccc3Cl)C(C)C)n2)c1,-,.
COC(=O)c1c(NC(=O)c2ccco2)sc2c1CCC2,-,.
CCn1c(C(=O)OC)cc2c1ccn2-c1ccc(F)cc1,-,.
Cc1ccc(-c2nnc(-c3ccccc3)c(-c3ccccc3)n2)cc1,-,.
CCc1ccc(-c2cc(C(=O)NCCCn3ccnc3)c3ccccc3n2)s1,-8.2,-
O=C(NC(=S)NCc1cccnc1)c1cc2ccccc2o1,-,-
O=C(NCc1ccccc1)c1cccc(COc2cc(Cl)ccc2Cl)c1,-,.
Cc1cc(C)c(S(=O)(=O)/N=C2\C=C(NS(=O)(=O)c3ccccc3)C(=O)c3ccccc32)c(C)c1,-5.7,-
CC/C(=N\NC(=O)C(N)=O)c1ccccc1O,-,-
COc1ccc(CN2C(=O)c3cccnc3C2=O)cc1S(=O)(=O)NC1CCCCC1,-,-
Cc1ccc(-c2ocnc2C(=O)Nc2ccccc2C(=O)N2CCCC2)cc1,-,-
Cc1ccc(N(CC2CO2)S(=O)(=O)c2ccc(C)cc2)cc1 (stereo not drawn),-,.
SMILES,KCNQ2 block,KCNQ2 enhance
CCCc1ccc(OCc2ccc(C(=O)N3CCN(c4ccccn4)CC3)o2)c(OC)c1,-5.91,-
CC(=O)Nc1ccc(NC(=O)CSc2nnnn2-c2ccc(F)cc2)cc1,-,-
COc1ccc([N+](=O)[O-])cc1NC(=O)C(C)OC(=O)CSC(C)C(=O)Nc1cc(C)on1 (stereo not drawn),-,.
COCCNC(=O)C(=O)NCC1OCCN1S(=O)(=O)c1ccc(F)cc1 (stereo not drawn),-,.
CCOc1ccccc1NC(=O)C1CCCN(S(=O)(=O)c2ccc3c(c2)C(C)(C)C(=O)N3C)C1 (stereo not drawn),-,.
O=C(CSc1nnc(-c2ccccn2)n1Cc1ccco1)c1ccc(Cl)cc1,-,.
O=c1c2ccccc2[nH]c(=S)n1CCC1=CCCCC1,-,8.4
Fc1cccc(-c2cc3nc4c(c(N5CCC6(CC5)OCCO6)n3n2)CCCC4)c1,-6.56,-
Cn1c(N)c(C(=O)CSc2nc3ccccc3[nH]2)c(=O)n(C)c1=O,-,.
O=C(CN(C(=O)CCC(=O)Nc1nccs1)c1ccc2c(c1)OCO2)NCc1ccccc1,-,-
C[C@@H]1CCC(=O)N(CC[C@H](Oc2ccccc2)c2ccccc2)CC1,-,.
COc1ccccc1CNC(=O)[C@H](Cc1c[nH]c2ccccc12)NC(=O)[C@@H]1Cc2ccccc2CN1,-6.79,-
COc1ccc(Br)cc1/C=C/C(=O)NC(=S)Nc1ccc(CN2CCOCC2)cc1,-6.33,-
COc1ccc(-c2nnc(Nc3nc4c(OC)cccc4s3)o2)cc1,-,5.5
Clc1cccc(CSc2nnc(-c3ccccn3)n2Cc2ccco2)c1,-6.7,-
CCc1cccc(CC)c1NC(=O)c1cc(CN2C(=O)c3ccccc3C2=O)ccc1OC,-8,-
CN(Cc1ccccc1F)C(=O)c1ccc2c(=O)n3c(nc2c1)CCC3,-,.
CCOC(=O)c1cc(C(=O)OCC)c(=O)[nH]c1SCc1ccccc1,-,-
CN(C)CCNC(=O)c1ccc(Sc2ccc(Br)cc2)c([N+](=O)[O-])c1,-,.
CCSC1(SCC)N=C(N)C2(C#N)C(c3ccc(F)cc3)C12C#N (stereo not drawn),-5.9,-
COc1ccc(OC)c(NC(=O)CN(Cc2ccc(F)cc2)C2CCCCC2)c1,-7.9,-
Cc1[nH]n(-c2ccccc2)c(=O)c1/C=N/NC(=O)c1ccccc1F,-,.
Cc1ccc(N(C)S(=O)(=O)c2ccc(-c3cnc(C4CC4)o3)cc2)cc1,-9.51,-
Cc1nc(N2CCCCC2)c2c(-c3cccs3)csc2n1,-8.24,-
CCN=C(NCC)SC1CC(=O)N(c2ccccc2)C1=O (stereo not drawn),-,.
